Test results reported in PubChem BioAssay (NCI).
The panel holds about 83,000 compounds, 20% with a hit somewhere; the sample as a whole holds those more often.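 Plates (96-well) were seeded with cells, treated with compound at one concentration, and incubated for 48 hours before percent growth was determined.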 Values without a mark were called inactive. Active and inactive are the calls of the source. Rule for the calls: active = growth percent below 10; inactive = the rest.

How the values were obtained:
Assay in all cases: NCI-60 one-dose screen, 48 h (100 = growth as untreated, 0 = no growth, -100 = all killed)
Settings in all cases: 10 µM unless noted
[1] = tested on: DU-145 prostate
[2] = tested on: K-562 leukemia
[3] = tested on: MALME-3M melanoma
[4] = tested on: MDA-MB-231 breast
[5] = tested on: SF-268 CNS
[6] = tested on: SF-295 CNS
[7] = tested on: SF-539 CNS
[8] = tested on: M14 melanoma
[9] = tested on: HCT-15 colon
[10] = tested on: HT29 colon
[11] = tested on: SNB-75 CNS
[12] = tested on: SNB-19 CNS
[13] = tested on: U251 CNS
[14] = tested on: PC-3 prostate
[15] = tested on: SK-MEL-5 melanoma
[16] = tested on: UACC-62 melanoma
[17] = tested on: LOX IMVI melanoma
[18] = tested on: SK-MEL-28 melanoma
[19] = tested on: RXF 393 renal

NS(=O)(=O)c1ccc(CCN2C(=O)/C(=C\c3ccc(Cl)cc3)C=C2c2ccc3ccccc3c2)cc1
growth [1]: 108%
growth [2]: 96.4%
growth [3]: 98.8%
growth [4]: 90.5%
growth [5]: 103%
growth [6]: 99.1%
growth [7]: 101%
growth [8]: 95%
growth [9]: 94.9%
growth [10]: 87.9%
growth [11]: 78.1%
growth [12]: 92.5%
growth [13]: 85.5%
growth [14]: 75.8%
growth [15]: 94.8%
growth [16]: 71.8%
growth [17]: 96.1%
growth [18]: 103%

CC(C)c1ccc(/C=N/Nc2nc3ccccc3s2)cc1
growth [1]: 101%
growth [2]: 85.5%
growth [3]: 62.9%
growth [4]: 81.6%
growth [5]: 99.2%
growth [6]: 98.5%
growth [7]: 103%
growth [8]: 94.5%
growth [9]: 83.9%
growth [10]: 78.8%
growth [11]: 103%
growth [12]: 97.7%
growth [13]: 80.8%
growth [14]: 77.9%
growth [15]: 91.6%
growth [16]: 87%
growth [17]: 89.1%
growth [18]: 108%

Fc1ccc(NCc2cn(-c3ccccc3)nc2-c2ccc(OCc3ccccc3)cc2)cc1Cl
growth [1]: 107%
growth [2]: 89.8%
growth [4]: 72.7%
growth [19]: 112%
growth [5]: 92.2%
growth [6]: 87%
growth [7]: 93.3%
growth [8]: 88.1%
growth [9]: 92.2%
growth [10]: 71.3%
growth [11]: 77.7%
growth [12]: 95.1%
growth [13]: 97.1%
growth [14]: 79.9%
growth [15]: 101%
growth [16]: 90.7%
growth [17]: 96.7%
growth [18]: 98.9%

CCN(CC)C(=O)C[N+](C)(C)CCOC(c1ccccc1)c1ccccc1
growth [1]: 103%
growth [2]: 109%
growth [3]: 98.5%
growth [4]: 117%
growth [5]: 103%
growth [6]: 99.5%
growth [7]: 102%
growth [8]: 100%
growth [9]: 101%
growth [10]: 105%
growth [11]: 75.4%
growth [12]: 106%
growth [13]: 110%
growth [14]: 100%
growth [15]: 103%
growth [16]: 106%
growth [17]: 97.7%
growth [18]: 105%

CCN(CC)Cc1cc(Nc2cc(C(F)(F)F)c(C#N)c3nc4ccccc4n23)ccc1O
growth [1]: 25.1%
growth [2]: 11.3%
growth [4]: -8.6% (active)
growth [19]: 0.263% (active)
growth [5]: 26.7%
growth [6]: 5.79% (active)
growth [7]: 5.91% (active)
growth [8]: 24.3%
growth [9]: 6.22% (active)
growth [10]: 5.33% (active)
growth [11]: 13.5%
growth [12]: 18.5%
growth [13]: 8.94% (active)
growth [14]: 6.16% (active)
growth [15]: -36.4% (active)
growth [16]: 9.53% (active)
growth [17]: 12.2%
growth [18]: 29.6%

COc1cnc2c(c1)C(=O)c1c-2n(CCCn2ccnc2)c(=O)c2cc(Cl)ccc12
growth [1]: 2.01% (active)
growth [2]: 5.92% (active)
growth [4]: 55.2%
growth [19]: -33.6% (active)
growth [5]: 21.9%
growth [6]: 0.124% (active)
growth [7]: -11.6% (active)
growth [8]: -2.18% (active)
growth [9]: 28.9%
growth [10]: -31.5% (active)
growth [11]: 19%
growth [12]: 20.2%
growth [13]: -31% (active)
growth [14]: 24.8%
growth [15]: -49.9% (active)
growth [16]: -43.1% (active)
growth [17]: -52.5% (active)
growth [18]: 52.2%

COc1cnc2c(c1)C(=O)c1c-2n(CCCN2CCC(O)CC2)c(=O)c2cc(Cl)ccc12
growth [1]: 22.8%
growth [2]: -38.7% (active)
growth [4]: -28.4% (active)
growth [19]: 28.2%
growth [5]: 34.7%
growth [6]: 17.8%
growth [7]: 14.7%
growth [8]: 30.9%
growth [9]: -71.5% (active)
growth [10]: -54.6% (active)
growth [11]: 49.1%
growth [12]: 34.2%
growth [13]: -76.7% (active)
growth [14]: 41.9%
growth [15]: 50.7%
growth [16]: 24.5%
growth [17]: -86.3% (active)
growth [18]: 102%

CCNCCNc1cc(-c2ccc(Cl)c(Cl)c2)c(C#N)c2nc3ccccc3n12
growth [1]: -93.7% (active)
growth [2]: -65.3% (active)
growth [4]: -77.5% (active)
growth [19]: -91% (active)
growth [5]: -79.6% (active)
growth [6]: -92.3% (active)
growth [7]: -87.5% (active)
growth [8]: -73.8% (active)
growth [9]: -84% (active)
growth [10]: -87.3% (active)
growth [11]: -88.4% (active)
growth [12]: -74.2% (active)
growth [13]: -95.5% (active)
growth [14]: -83% (active)
growth [15]: -93.5% (active)
growth [16]: -74.2% (active)
growth [17]: -93.4% (active)
growth [18]: -81% (active)

CCc1nc2cc(/C=C/C(=O)NO)ccc2c(=O)n1CCc1ccc(F)cc1
growth [1]: -5.02% (active)
growth [2]: 4.68% (active)
growth [4]: -6.12% (active)
growth [19]: -29.5% (active)
growth [5]: 9.29% (active)
growth [6]: 10.4%
growth [7]: 4.06% (active)
growth [8]: 6.79% (active)
growth [9]: 24.7%
growth [10]: 8.3% (active)
growth [11]: 30.6%
growth [12]: 23.6%
growth [13]: -20.8% (active)
growth [14]: 13.2%
growth [15]: -37.8% (active)
growth [16]: -28.8% (active)
growth [17]: -73.2% (active)
growth [18]: 22.8%

O=C(NO)c1ccc(Cn2c(=O)n(-c3ccccc3F)c(=O)c3ccccc32)cc1
growth [1]: 6.2% (active)
growth [2]: 1.13% (active)
growth [4]: 21.3%
growth [19]: -44.8% (active)
growth [5]: 1.99% (active)
growth [6]: -44.3% (active)
growth [7]: -12.8% (active)
growth [8]: -22.6% (active)
growth [9]: 20.6%
growth [10]: 9.88% (active)
growth [11]: -3.9% (active)
growth [12]: 6.93% (active)
growth [13]: -85.3% (active)
growth [14]: -33.6% (active)
growth [15]: -19.2% (active)
growth [16]: -46.2% (active)
growth [17]: -86.4% (active)
growth [18]: -21.5% (active)

COc1cc(OC)c(C(=O)/C=C/c2cc3c(cc2OCc2ccccc2)OC(C)(C)CC3)cc1CC=C(C)C
growth [1]: 51.9%
growth [3]: 77.8%
growth [4]: 52.4%
growth [5]: 49.1%
growth [6]: 66.9%
growth [7]: 79.4%
growth [8]: 68.2%
growth [9]: 39.7%
growth [10]: 57.9%
growth [11]: 39.2%
growth [12]: 80.7%
growth [13]: 29.7%
growth [14]: 25.2%
growth [15]: 50.4%
growth [16]: 38.7%
growth [17]: 38.9%
growth [18]: 53.3%

CC(=O)OCCC/C(=C\c1ccc2ccccc2c1)[N+](=O)[O-]
growth [1]: -93.6% (active)
growth [3]: -53.5% (active)
growth [4]: -58.8% (active)
growth [5]: -74.2% (active)
growth [6]: 18%
growth [7]: -99% (active)
growth [8]: -70.9% (active)
growth [9]: -69.4% (active)
growth [10]: -29.8% (active)
growth [11]: -88.9% (active)
growth [12]: -39.5% (active)
growth [13]: -90.7% (active)
growth [14]: -96.8% (active)
growth [15]: -94% (active)
growth [16]: -75.5% (active)
growth [17]: -83.3% (active)
growth [18]: -91.1% (active)

CC1CCC(n2cnc3c(Cl)ncnc32)O1 (stereo unspecified)
growth [1]: 112%
growth [3]: 88.5%
growth [4]: 105%
growth [5]: 105%
growth [6]: 95.5%
growth [7]: 97.5%
growth [8]: 93.8%
growth [9]: 103%
growth [10]: 110%
growth [11]: 91.9%
growth [12]: 82.3%
growth [14]: 89.6%
growth [15]: 91%
growth [16]: 104%
growth [17]: 87.1%
growth [18]: 109%

CCCC(=O)OCC1OC(n2cnc3c(=S)nc[nH]c32)C(OC(=O)CCC)C1OC(=O)CCC (stereo unspecified)
growth [1]: 42.1%
growth [3]: 51.8%
growth [4]: 45.2%
growth [5]: 52.5%
growth [6]: 36.8%
growth [7]: 22.1%
growth [8]: 13%
growth [9]: 56.4%
growth [10]: 35.9%
growth [11]: 52.9%
growth [12]: 74.4%
growth [13]: 87.6%
growth [14]: 59.7%
growth [15]: 38.6%
growth [16]: 13.7%
growth [17]: 11.7%
growth [18]: 98.2%

CCN(CC)CCCC(C)Nc1cc(-c2ccc(C(F)(F)F)cc2)c(C#N)c2nc3ccccc3n12 (stereo unspecified)
growth [1]: 7.4% (active)
growth [2]: -46.1% (active)
growth [4]: -38% (active)
growth [19]: -75.7% (active)
growth [5]: 14.6%
growth [6]: -25.9% (active)
growth [7]: -75.1% (active)
growth [8]: -69.6% (active)
growth [9]: 3.48% (active)
growth [10]: -2.76% (active)
growth [11]: -56.1% (active)
growth [12]: 34.9%
growth [13]: 3.09% (active)
growth [14]: 22.1%
growth [15]: -89.9% (active)
growth [16]: -67.3% (active)
growth [17]: -80.6% (active)
growth [18]: -64.7% (active)

COc1cnc2c(c1)C(=O)c1c-2n(CCCN2CCOCC2)c(=O)c2cc(Cl)ccc12
growth [1]: 17.8%
growth [2]: 27.5%
growth [4]: 64.1%
growth [19]: 1.67% (active)
growth [5]: 29.1%
growth [6]: 8.59% (active)
growth [7]: 6.36% (active)
growth [8]: 11.9%
growth [9]: 43.9%
growth [10]: 8.04% (active)
growth [11]: 45.9%
growth [12]: 28.6%
growth [13]: 8.25% (active)
growth [14]: 32%
growth [15]: -9.63% (active)
growth [16]: 4.37% (active)
growth [17]: -36.6% (active)
growth [18]: 66.4%

CCc1nc2ccc(Cc3ccc(C(=O)NO)cc3)cc2c(=O)n1CCc1ccccc1
growth [1]: 2.78% (active)
growth [2]: 1.5% (active)
growth [4]: -24% (active)
growth [19]: -66.6% (active)
growth [5]: -48.5% (active)
growth [6]: -79.1% (active)
growth [7]: -43.1% (active)
growth [8]: -63.8% (active)
growth [9]: -43.2% (active)
growth [10]: -40.8% (active)
growth [11]: -20.8% (active)
growth [12]: -44.9% (active)
growth [13]: -71.4% (active)
growth [14]: -66.5% (active)
growth [15]: -65.6% (active)
growth [16]: -57.7% (active)
growth [17]: -76.2% (active)
growth [18]: -36% (active)
